# Potency and affinity values are given separately. Calls of active or inactive are those of the source. The rule behind the calls is not given here.
# Test: viability loss in HEK293 cells – cell-based, plate reader, cherry-picked samples, cytotoxicity control, dose response (AID 743446)
# Settings: stronger effect = lower value; at 26 µM unless noted
row,SMILES,max activity
1,CCOc1ccc(C(=O)Nc2cccc(C(=O)O)c2C)cc1Cl,26.7% (inactive)
2,CN(C)c1ccc(NC(=O)c2cnsn2)cc1,-9.61% [at 12 µM] (inactive)
3,CCN(C(=O)COC(=O)C12CC3CC(CC(O)(C3)C1)C2)c1c(N)n(Cc2ccccc2)c(=O)[nH]c1=O,34% [at 0.1 µM] (inactive)
4,CC(=O)N1CCc2cc(S(=O)(=O)C(C)CC(=O)NCc3ccco3)ccc21 (stereo not drawn),-15.3% [at 6 µM] (inactive)
5,O=C(c1cc(-c2ccccc2Cl)on1)N1CCCC1,27.2% (inactive)
6,Cc1cnc(NC(=O)c2ccc(OCC3CCCO3)cc2)s1 (stereo not drawn),9% [at 6 µM] (inactive)
7,C[C@@H]1CN([C@@H](C)CO)C(=O)c2cccc(NC(=O)Nc3ccc(C(F)(F)F)cc3)c2O[C@H]1CN(C)C(=O)Nc1cccc2ccccc12,14.8% [at 6 µM] (inactive)
8,c1ccc(-n2cnnc2SCc2cn3cccnc3n2)cc1,82.5% [at 0.8 µM] (inactive)
9,COc1ccc(S(=O)(=O)Nc2ccc3c(c2)C(=O)N([C@@H](C)CO)C[C@@H](C)[C@H](CN(C)C(=O)Nc2cccc4ccccc24)OCCCC[C@H](C)O3)cc1,35.8% [at 12 µM] (inactive)
10,Cc1ccc(CNS(=O)(=O)c2ccc3c(c2)CCN3C(=O)CCCC(=O)O)cc1,14.5% [at 6 µM] (inactive)
11,O=C(Nc1cc(S(=O)(=O)Nc2ccccc2Cl)ccc1O)c1ccc(F)cc1F,-13.9% [at 0.8 µM] (inactive)
12,Cc1cc(C)n2c(Nc3ccc4c(c3)OCCO4)c(-c3cc4ccccc4o3)nc2n1,52.8% (inactive)
13,Nc1ccc(-c2nc3ccc(N)cc3s2)cc1,53.7% (inactive)
14,O=C(COc1ccc2ccccc2c1)Nc1nccs1,38.6% [at 0.195 µM] (inactive)
15,CO[C@H]1CN(C)C(=O)c2ccc(NC(=O)C3CC3)cc2OC[C@@H](C)N(C(=O)Cc2ccccn2)C[C@H]1C,22% [at 1.6 µM] (inactive)
16,Cc1ccc(-c2nc(-c3ccncc3)no2)c(Cl)c1,10% [at 1.6 µM] (inactive)
17,C[C@@H]1CN([C@@H](C)CO)C(=O)c2cc(NS(=O)(=O)c3ccc(F)cc3)ccc2O[C@H]1CN(C)Cc1ccc(-c2ccccc2)cc1,-27.1% (inactive)

row,SMILES,max activity
1,CCOC(=O)Nc1ccc(N2CCOCC2)c(S(=O)(=O)Nc2ccc(Cl)cc2)c1,-19.3% (inactive)
2,O=C(O)c1c2c(nc3ccccc13)/C(=C/c1ccc(O)cc1)CC2,22.6% (inactive)
3,COc1cccc(-c2cc(C(=O)Nc3cccc(O)c3)no2)c1,-7.14% (inactive)
4,Cc1ccc(NC(=O)c2sc3ccccc3c2Cl)nc1,24.8% [at 12 µM] (inactive)
5,Cc1cc(-c2nc3cc(F)ccc3s2)ccc1N,28.1% [at 1.6 µM] (inactive)
6,C[C@H](CO)N1C[C@H](C)[C@H](CN(C)Cc2ccc(C(F)(F)F)cc2)Oc2ccc(NC(=O)Nc3ccc(F)cc3)cc2C1=O,-29.9% (inactive)
7,O=C(Nc1cccc(C(=O)O)c1)Nc1ccccc1Cl,-26.9% [at 6 µM] (inactive)
8,C[C@H]1CCCCO[C@@H](CN(C)C(=O)Nc2ccc3c(c2)OCO3)[C@@H](C)CN([C@@H](C)CO)C(=O)c2cc(NC(=O)NC3CCCCC3)ccc2O1,26.2% [at 23.5 µM] (inactive)
9,CC(=O)c1c(C)[nH]c(C(=O)CN2C(=O)NC(C)(c3ccc(C)cc3)C2=O)c1C (stereo not drawn),39.5% (inactive)
10,N#C[C@@H]1[C@H](c2ccc(C#Cc3cccc(F)c3)cc2)[C@@H](CO)N1C(=O)C1CCC1,22.1% [at 12 µM] (inactive)
11,COc1ccc(-c2cc(C(=O)N3CCCC3)no2)cc1,30.6% [at 0.195 µM] (inactive)
12,CC(C)NC(=O)Nc1ccc2c(c1)C(=O)N([C@H](C)CO)C[C@@H](C)[C@H](CN(C)S(C)(=O)=O)OCCCC[C@H](C)O2,43.1% (inactive)
13,Cc1cc(C(=O)COC(=O)C2CC2)c(C)n1-c1ccc(F)cc1,9.72% [at 12 µM] (inactive)
14,COc1ccc2sc(NC(=O)c3ccco3)nc2c1,18.6% [at 0.05 µM] (inactive)
15,CCCNC(=O)N1[C@H](C#N)[C@H](c2ccc(C#Cc3ccc(F)cc3)cc2)[C@H]1CO,-37% (inactive)
16,C[C@H](CO)N1C[C@H](C)[C@H](CN(C)C(=O)Nc2ccc3c(c2)OCO3)OCCCC[C@H](C)Oc2ccc(NC(=O)C3CCCCC3)cc2C1=O,17.6% (inactive)
